# Results from PubChem BioAssay AID1224865 (Sanford-Burnham Center for Chemical Genomics, 2016).
# Several values for one entry are separate records, joined by “and”; a condition that tells them apart may be missing. Equal values may be shown once. The whole screen tested about 360,000 compounds, of which about 1,100 (0.31%) were called active. Rule as the data show it: active = activity change above about 30% (passing the limit was not always enough); inactive = the rest. Many of the other results were omitted from the sample, so actives are more common in it than they were. Some compounds were tested as several samples or in several runs, with calls that do not always agree.
# Target: Hepatocyte nuclear factor 4-alpha (Homo sapiens) (UniProt P41235)
# Sequence (P41235 whole entry, looked up): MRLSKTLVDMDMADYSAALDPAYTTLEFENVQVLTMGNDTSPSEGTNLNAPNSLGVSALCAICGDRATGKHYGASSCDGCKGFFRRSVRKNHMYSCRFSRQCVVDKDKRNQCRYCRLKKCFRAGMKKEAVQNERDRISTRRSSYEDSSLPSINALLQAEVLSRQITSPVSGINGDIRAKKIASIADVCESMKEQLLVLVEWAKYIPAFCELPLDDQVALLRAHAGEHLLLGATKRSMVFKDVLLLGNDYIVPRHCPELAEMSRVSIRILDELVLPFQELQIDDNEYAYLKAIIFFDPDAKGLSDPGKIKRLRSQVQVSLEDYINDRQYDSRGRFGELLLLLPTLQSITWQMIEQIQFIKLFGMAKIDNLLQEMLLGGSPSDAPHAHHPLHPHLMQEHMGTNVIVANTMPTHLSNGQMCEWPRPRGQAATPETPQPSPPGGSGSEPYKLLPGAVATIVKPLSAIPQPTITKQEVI
# Experiment: HNF4-alpha DNA association modulation – biochemical, fluorescence polarization, FITC-DNA, primary screen (AID 1224865)
# Settings: HNF4a-FITC DNA binding, 1 h, at 10 µM, stronger effect = higher value
row,SMILES,activity change
1,Cc1ccc(CSCC(=O)N(C)CC(=O)Nc2cccc(F)c2)cc1,-2.3% (inactive)
2,COC(=O)c1ccc(C(=O)OC)c(NC(=S)N2CCN(c3ccc(F)cc3)CC2)c1,-1.17% (inactive)
3,O=C(O)C1CCC(CNS(=O)(=O)c2ccc(Br)cc2)CC1 (stereo not given),1.62% (inactive)
4,O=C(OC(C(=O)NC1CCCC1)c1ccc(F)cc1)c1ccno1 (stereo not given),-0.09% (inactive)
5,O=C(Nc1ccccc1)c1ccccc1Br,-2.18% (inactive)
6,CCCCc1nccn1CCn1ccnc1CCCC,-1.42% (inactive)
7,COc1ccc(CCNC(=O)C(=O)NCC2OCCN2S(=O)(=O)c2cccs2)cc1OC (stereo not given),5.44% (inactive)
8,CCCn1nc(C(=O)N2CCCc3ccccc32)c2ccccc2c1=O,0.42% (inactive)
9,CN1OC[C@@H]2CN(C(=O)c3cccnc3)[C@H](c3ccc(N4CCCCC4)cc3)C[C@@H]21,10.4% (inactive)
10,CCN(CC)C(=O)CSC(Nc1cccc(F)c1)=C(C#N)C#N,44.9% (active)
11,CCOC(=O)C1CCN(C(=O)C2CCN(S(=O)(=O)N3CCCC3)CC2)CC1,-3.6% (inactive)
12,CCOC(=O)/C(C#N)=C\c1c(C)cc(C)c(COC(C)=O)c1C,2.55% (inactive)
13,Cc1ccc(CSCC2Nc3ccc(C(=O)N4CCN(c5ccc(F)cc5)CC4)cc3NC2=O)cc1 (stereo not given),37.8% (active)
14,CC(C)c1ccc2oc(=O)cc(CN3CCN(Cc4ccccc4)CC3)c2c1,2.71% (inactive)
15,CN(C)C(=O)CCC(=O)N1CCCCC1C(=O)Nc1ccc(Oc2ccccc2F)cc1 (stereo not given),1.87% (inactive)
16,COc1ccc(/C=C(\NC(=O)c2ccccc2)C(=O)NCCN2CCOCC2)cc1OC,-1.85% (inactive)
17,O=C(NC1CCCCC1)C(c1cc2ccccc2o1)n1c(=O)c(-c2ccco2)nc2ccccc21 (stereo not given),45.8% (active)
18,O=C(c1ccc[nH]c1=S)N1CCN(S(=O)(=O)c2ccc(Br)cc2Cl)CC1,0.57% (inactive)
19,COc1ccccc1C(=O)N1CCN=C1SCc1cccnc1,2.47% (inactive)
20,C#CCOCCOCCOCCNc1nc(N2CCN(C(=O)C(Cc3ccc(O)cc3)n3cc(C(N)CC(C)C)nn3)CC2)nc(N2CCN(C(=O)C(Cc3ccc(O)cc3)n3cc(C(N)C(C)CC)nn3)CC2)n1 (stereo not given),2.78% (inactive)
21,Cc1cccc(NC(=O)c2ccc(S(=O)(=O)N(C)CC3CCCO3)cc2)c1C (stereo not given),-0.21% (inactive)
22,O=C(COC(=O)c1ccc(F)c(S(=O)(=O)N2CCOCC2)c1)NCc1ccc2c(c1)OCO2,2.9% (inactive)
23,CC1=CC2=NC(=O)/C(=C/c3coc4ccccc4c3=O)C(=N)N2O1,6.6% (inactive)
24,O=C(NN1C(=O)C2C3C=CC(C3)C2C1=O)c1ccco1 (stereo not given),1.06% (inactive)
25,Cc1sc2nc(-c3ccccc3F)oc(=O)c2c1C,0.82% (inactive)
26,COc1ccc(CCNC(=O)CN(C)S(=O)(=O)c2ccc3nc(C)sc3c2)cc1OC,3.34% (inactive)
27,O=C(NC(=S)Nc1ncccn1)c1ccccc1Br,1.65% (inactive)
28,CC1C(=O)N2CCCc3cc(S(=O)(=O)NCc4ccc(F)cc4)cc1c32 (stereo not given),-0.59% (inactive)

row,SMILES,activity change
1,CC(C)C[C@H](NC(=O)[C@@H]1O[C@H]1C(=O)O)C(=O)NCCCCN=C(N)N,2.71% (inactive)
2,COc1cc(/C=C2/SC(=S)N(Cc3ccccc3)C2=O)cc(OC)c1O,48.1% (active)
3,COc1ccc(CNC(=O)CN(Cc2ccc(Cl)cc2)S(C)(=O)=O)cc1,1.96% (inactive)
4,CCCC(O)(CCC)C(=O)NN(C(=O)CCl)c1cccc(C)c1,0.04% (inactive)
5,O=C(CCc1nnc2ccc(NCCCN3CCCC3=O)nn12)NCc1ccccc1Cl,1.08% (inactive)
6,COc1ccc(-c2nc3cc(C)ccn3c2NC2CCCCC2)cc1SC1CCCCC1,47.8% (active) and 27.6% (inactive)
7,O=C(CO/N=C/c1ccc(OC(F)F)cc1)NCc1ccc(F)cc1,-1.87% (inactive)
8,C[C@@H]1CN([C@H](C)CO)C(=O)c2cc(Br)cnc2O[C@@H]1CN(C)Cc1cncnc1,3.08% (inactive)
9,COc1cccc(/C=C/C(=O)OCC(=O)N2CCCc3ccccc32)c1,-0.26% (inactive)
10,Cc1ccc2[nH]c(=O)c(CN(CCCN(C)C)C(=O)Nc3cccc(Cl)c3)cc2c1,4.9% (inactive)
11,NC(=O)C1(Nc2ccc([N+](=O)[O-])cc2)CCCC1,-1.78% (inactive)
12,CSc1ccc(C#N)cc1NC(=O)c1ccc(Cl)cc1,2.01% (inactive)
13,O=C1/C(=C/c2coc3ccc(O)cc3c2=O)SC(=S)N1c1ccccc1,55.6% (active)
14,CC1CCN(c2ccc3c(c2)S(=O)(=O)c2cc(C(=O)O)ccc2C3=O)CC1,14.3% (inactive)
15,O=C(/C=C/c1ccc([N+](=O)[O-])o1)NNC(=O)c1ccc(F)cc1,0.84% (inactive)
16,O=C(COC(=O)/C=C/c1cccc(Cl)c1)NCCc1ccccc1,1.96% (inactive)
17,O=C(CCCn1c(=O)c2sccc2n(CC(=O)NCC2CCCO2)c1=O)NCc1ccco1 (stereo not given),-1.63% (inactive)
18,COC(=O)c1ccccc1N=NNc1ccc([N+](=O)[O-])cc1,-3.24% (inactive)
19,O=C(COC(=O)c1ccc(F)cc1F)Nc1ncccn1,38.7% (active)
20,COCCNC(=O)c1cc2c(Br)ccc(Br)c2nc1N,-2.58% (inactive)
21,O=C(O)c1ccc(N/N=C/c2ccc3ncccc3c2)cc1,-1.15% (inactive)
22,COc1cc(/C=C(\C#N)c2nc3c(s2)CC(C)CC3)ccc1O (stereo not given),74% (active)
23,COc1cc(O)c2c(=O)c3c(O)c(O)ccc3oc2c1OC,3.57% (inactive)
24,CCOC(=O)N1CCN(C(=O)C2CCN(S(C)(=O)=O)CC2)CC1,30.5% (active)
25,COc1cc(N=Cc2c(O)c3ccccc3oc2=O)c(OC)cc1Cl,98.2% (active)
26,CC/C(=C(/c1ccccc1)c1ccc(OCC[N+](C)(C)C)cc1)c1ccccc1,7.53% (inactive)
27,COc1ccc(Nc2cc(Sc3ccc(OC)cc3)ncn2)cc1,7.05% (inactive)
